ELG1 genotoxic = inducers of genotoxicity in HEK293T ELG1-luciferase cells; 330,000 tested, 1.3% active; HEK293T ELG1-luciferase reporter, luminescence, 16 h; AID 504466; Potency, µM (titrated, usually from 46 µM), actives largely listed as activators; further: nearly all actives have a fitted effect of over 60% in size
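Luminescence read-out: rising ELG1-luciferase signal, reflecting elevated ELG1 protein under genetic stress, flags genotoxic compounds. Cells were treated for 16 hr at 37 °C before ONE-Glo detection.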
Rab9 promoter act = Rab9 promoter activation | Huh7 Rab9 promoter-luciferase reporter, luminescence, 24 h | Potency, µM (highest dose often 9.22 µM), hits mostly activators | 320,000 tested, 2.8% active | AID 485297; further: nearly all actives have a fitted effect of over 60% in size
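Cell-based reporter: Huh7 stable for Rab9 promoter-driven luciferase, plated in reduced-serum medium with 10% FBS at 1500 cells/well, compound-treated 24 h at 37 °C, luminescence read after 10 min reagent.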
FLuc modulator = firefly luciferase modulation, counter-screen for miR-21 project; P08659; purified FLuc, Km substrates, luminescence inhibition; Potency, µM (doses to about 57.5 µM), most hits filed as inhibitors; 360,000 tested, 6.9% active; further: nearly all actives have a fitted effect of over 55% in size
Target sequence (P08659 whole entry, looked up): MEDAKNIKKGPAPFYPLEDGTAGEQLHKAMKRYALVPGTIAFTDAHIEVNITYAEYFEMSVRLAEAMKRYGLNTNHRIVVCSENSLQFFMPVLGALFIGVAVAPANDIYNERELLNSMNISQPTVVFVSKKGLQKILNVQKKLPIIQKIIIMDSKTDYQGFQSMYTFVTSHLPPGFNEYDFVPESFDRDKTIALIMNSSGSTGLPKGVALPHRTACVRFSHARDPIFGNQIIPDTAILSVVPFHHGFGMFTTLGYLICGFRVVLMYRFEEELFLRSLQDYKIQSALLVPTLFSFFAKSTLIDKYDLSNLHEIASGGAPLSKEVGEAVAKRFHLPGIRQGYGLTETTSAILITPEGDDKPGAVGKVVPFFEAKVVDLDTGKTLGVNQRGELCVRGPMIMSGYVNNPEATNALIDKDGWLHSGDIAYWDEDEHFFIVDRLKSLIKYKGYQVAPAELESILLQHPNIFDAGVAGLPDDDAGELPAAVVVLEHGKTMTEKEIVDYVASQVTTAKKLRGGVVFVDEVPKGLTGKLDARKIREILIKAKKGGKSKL
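Purified P. pyralis luciferase, 10 nM final, with Km-level 10 uM D-luciferin and 10 uM ATP in 50 mM Tris acetate pH 7.5, 10 mM Mg acetate, 0.01% Tween-20, 0.05% BSA; 6-point qHTS titration about 60 µM downward; luminescence read.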
NPC1 promoter act = activators of NPC1 promoter. Potency, µM (doses to about 9.22 µM), hits mostly activators. Huh7 NPC1 promoter luciferase reporter, 24 h. 320,000 tested, 2.4% active. AID 485313; further: nearly all actives have a fitted effect of over 60% in size
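In 1536-well qHTS, Huh7 cells harboring an NPC1 promoter–luciferase construct received compound for 24 h; activation was quantified by luminescence following luciferase reagent addition.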
Luc counter = blocks Kinase-Glo luciferase, a counter-screen artifact; Q27757; Kinase-Glo luciferase, ATP luminescence, 8 min; Potency, µM (highest dose often 38.3 µM), hits mostly inhibitors; 200,000 tested, 0.28% active; AID 1379; further: nearly all actives have a fitted effect of over 60% in size
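Inhibition of Kinase-Glo luciferase light generation was assessed at 10 uM ATP in pH 7.2 imidazole buffer, with luminescence measured after eight minutes at ambient temperature.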
SMN2 splice enh = increases expression of the SMN2 splice variant | HEK293 SMN2-luciferase splicing reporter, luminescence, 30-36 h | Potency, µM (titrated, usually from 46.1 µM), most hits filed as activators | 210,000 tested, 2.8% active | AID 1458; further: nearly all actives have a fitted effect of over 55% in size
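HEK293 cells carry an SMN2 […]–luciferase reporter in which exon 7 inclusion puts luciferase in frame. Cells were plated 10-12 h before compound addition, then incubated 30-36 h at 37C. ONE-Glo luminescence was read; sodium butyrate at 4.5 mM final served as control.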
Hits are given with their value; i = inactive; ? = inconclusive; nt = no result shown; ! = not active in a repeat. This is a sample that favours compounds with a hit; in the whole collection about 7.5% have one here. The call rests on the fitted dose curve; in most records, active means well fitted curve in the direction sought with a large enough effect; inconclusive means small, poorly fitted or top-dose-only effect, or another doubt; inactive means no such curve, though single readings can be large; an effect the other way counts as inactive or inconclusive.

SMILES | ELG1 genotoxic | Rab9 promoter act | FLuc modulator | NPC1 promoter act | Luc counter | SMN2 splice enh
CCOc1ccc2nc(NC(=O)CN3CCN(C)CC3)sc2c1 | i | i | ? | i | i | i
COc1ccccc1OCC(=O)Nc1cccc(S(=O)(=O)NC2=NCCCCC2)c1 | i | i | i | i | nt | nt
CCOC(=O)CNC(=O)c1cc(C)oc1C | i | i | i | i | i | ?
CCOC(=O)c1sc(Nc2nc3c(OC)cccc3s2)cc1C | i | ? | 7.6µM | ? | i | i
Cc1nc2c(OCc3ccccc3)cccn2c1CC#N | nt | i | nt | i | i | i
CC(=O)c1nnn(-c2ccc(F)cc2F)c1C | i | i | i | i | nt | nt
NNCCc1ccccc1 | i | 14µM! | ? | i | i | i
CCN(CC)c1ccc(-n2nc3cc(C)c(NC(=O)c4ccccc4C)cc3n2)c(C)c1 | nt | nt | i | nt | nt | 6.3µM
COc1ccc(OC)c(CNC(=O)c2cc(S(=O)(=O)N3CCC(C)CC3)cn2C)c1 | nt | nt | i | nt | nt | nt
O=C(NCCOc1ccccc1)c1cncc(Br)c1 | 16µM | ? | ? | ? | i | i
Cc1ccc(C2=NN=C(NC(=O)CSc3nncn3C)SC2)cc1 | ? | 1.4µM | 2.4µM | 2.2µM | i | 8.9µM
Cc1cc(OCC(=O)N(Cc2sccc2C)C2CCS(=O)(=O)C2)ccc1Cl (stereo not drawn) | nt | nt | i | nt | nt | i
Cc1cccc(Nc2cc(C)c3c(O)cccc3n2)c1C | i | i | 17µM | i | i | i
O=C(Nc1csc([N+](=O)[O-])c1)Nc1ccccc1Cl | i | i | 17µM | i | nt | nt
COc1ccc(-c2ccc(SCC(=O)c3cccs3)nn2)cc1OC | i | i | 19µM | i | i | ?
CCn1cc(CN2CCc3c([nH]c4ccccc34)C2c2cccc(OC)c2OC)c(C)n1 (stereo not drawn) | i | i | i | i | i | nt
COc1ccc(C(=O)CSc2nnc(-c3ccc(C)cc3)o2)cc1 | ? | i | i | i | i | i
CCOC(=O)N1CCC(N(CCN(C)C)C(=S)Nc2ccccc2OCC)CC1 | i | i | i | i | i | i
O=C1c2ccccc2NC(c2ccc(-c3ccc(Br)cc3)o2)N1O (stereo not drawn) | i | i | i | i | i | i
CCN(CC)S(=O)(=O)c1nnc(NC(=O)COc2ccc(Cl)cc2)s1 | nt | nt | 2.4µM | nt | nt | nt
Cc1cc(C(=O)Nc2cccc(C(=O)O)c2)oc1C | ? | ? | 0.54µM | ? | ? | 1.6µM
COc1ccccc1/C=C/C=C1\Oc2c(ccc(O)c2CN2CCN(CCO)CC2)C1=O | i | i | 3.8µM | i | i | i
CC(=O)Nc1ccc(C(=O)c2ccccc2)cc1 | i | i | i | i | nt | nt
COc1ccc(NC(=O)NC2COc3ccccc3C2)c(OC)c1 (stereo not drawn) | nt | nt | i | nt | nt | nt
O=C(c1cc(C(F)(F)F)cc(C(F)(F)F)c1)N1CCC2(CC1)CCN(c1ncccn1)CC2 | nt | nt | nt | nt | i | i
SMILES | ELG1 genotoxic | Rab9 promoter act | FLuc modulator | NPC1 promoter act | Luc counter | SMN2 splice enh
O=C1Nc2ccccc2N(O)N1c1cc(-c2ccccc2Cl)no1 | i | i | 6µM | ? | i | i
CCOc1ccc(Nc2ncnc3c2nc2n3CCCCC2)cc1 | nt | nt | i | nt | nt | nt
Cc1cc(C)cc(NC(=O)Cn2c(=O)n(CCC(C)C)c(=O)c3cccnc32)c1 | nt | nt | i | nt | nt | i
[O-]/[N+](=C/c1ccc(F)cc1)c1ccccc1 | i | i | ? | i | i | i
CSc1ccc(CCNC(=O)c2ccc3c(c2)nc2n3CCCCC2)cc1 | nt | nt | 24µM | nt | nt | nt
O=C(O)c1cccc(NC(=O)c2ccc(CN3C(=O)c4ccccc4C3=O)cc2)c1 | i | i | 12µM | i | nt | nt
CN(/N=C/c1ccc2c(c1)OCO2)c1ccccc1 | ? | 2.8µM | 6.7µM | 4µM | i | 20µM
CCOC(=O)CC/C(=N\NC(N)=O)c1ccc(OC)c(Cl)c1 | i | i | i | i | nt | nt
O=C(Oc1ccc2c(c1)OCC2=O)c1ccc(Cl)cc1 | i | i | ? | i | nt | nt
CC(C)=NNc1nc(-c2ccc([N+](=O)[O-])cc2)cs1 | i | i | ? | i | i | i
CCOC(=O)c1ccc(OCC(=O)c2ccc(O)cc2O)cc1 | ? | i | 6.7µM | i | i | i
Cc1c(C(N)=O)sc2nc(-c3ccccc3)cn12 | ? | ? | 19µM | ? | i | i
CCc1ccccc1NC(=O)c1nnn(-c2ccc(F)cc2)c1C | nt | nt | 12µM | nt | nt | i

Screens from PubChem.
